Test results reported in publication PMC5540273 (PLoS ONE, 2017).

Experiments:
Conditions in all cases: concentration: 1 μM, replicates: in singlicate; n = 1
ROCK1 = tested on: ROCK1
ROCK2 = tested on: ROCK2
ROS1 = tested on: ROS1
[1] = tested on: RPS6KA4(Kin.Dom.1-N-terminal)
[2] = tested on: RPS6KA4(Kin.Dom.2-C-terminal)
[3] = tested on: RPS6KA5(Kin.Dom.1-N-terminal)
[4] = tested on: RPS6KA5(Kin.Dom.2-C-terminal)
[5] = tested on: T1, RSK1(Kin.Dom.1-N-terminal)
T1 construct: gene RPS6KA1

[6] = tested on: T2, RSK1(Kin.Dom.2-C-terminal)
T2 construct: gene RPS6KA1

[7] = tested on: T3, RSK2(Kin.Dom.1-N-terminal)
T3 construct: gene RPS6KA3

[8] = tested on: T4, RSK2(Kin.Dom.2-C-terminal)
T4 construct: gene RPS6KA3

[9] = tested on: T5, RSK3(Kin.Dom.1-N-terminal)
T5 construct: gene RPS6KA2

[10] = tested on: T6, RSK3(Kin.Dom.2-C-terminal)
T6 construct: gene RPS6KA2

[11] = tested on: T7, RSK4(Kin.Dom.1-N-terminal)
T7 construct: gene RPS6KA6

[12] = tested on: T8, RSK4(Kin.Dom.2-C-terminal)
T8 construct: gene RPS6KA6

S6K1 = tested on: S6K1
SBK1 = tested on: SBK1
SGK2 = tested on: SGK2
SGK3 = tested on: SGK3
SGK = tested on: SGK
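Note: KINOMEscan kinase panel screen.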

Compound | %Inh (ROCK1) [%] | %Inh (ROCK2) [%] | %Inh (ROS1) [%] | %Inh [1] [%] | %Inh [2] [%] | %Inh [3] [%] | %Inh [4] [%] | %Inh [5] [%] | %Inh [6] [%] | %Inh [7] [%] | %Inh [8] [%] | %Inh [9] [%] | %Inh [10] [%] | %Inh [11] [%] | %Inh [12] [%] | %Inh (S6K1) [%] | %Inh (SBK1) [%] | %Inh (SGK2) [%] | %Inh (SGK3) [%] | %Inh (SGK) [%]
O=C(Nc1n[nH]c2cc(-c3cccc(F)c3F)ccc12)C1CC1 [SB-733894] | 0 | 9 | 7 | 0 | 2 | 0 | 2 | 13 | 6 | 0 | 0 | 52 | 0 | 0 | 0 | 22 | 11 | 29 | 12 | 32
O=C(O)COc1ncnc2cc(-c3ccc4[nH]ncc4c3)sc12 | 27 | 61 | 3 | 15 | 17 | 0 | 0 | 21 | 34 | 13 | 0 | 26 | 29 | 23 | 15 | 0 | 45 | 9 | 35 | 4
Fc1cc(Cl)ccc1Nc1ccnc2cc(I)ccc12 [GW551191] | 2 | 17 | 0 | 10 | 0 | 13 | 0 | 8 | 50 | 11 | 32 | 0 | 0 | 0 | 87 | 4 | 19 | 4 | 0 | 8
Cc1csc(-c2nc(Nc3ccncc3)c3ccccc3n2)n1 [GW869640] | 65 | 18 | 22 | 52 | 17 | 13 | 16 | 0 | 22 | 42 | 45 | 15 | 3 | 44 | 40 | 32 | 51 | 0 | 13 | 39
Cc1cccc(-c2nc(-c3ccc(S(C)(=O)=O)cc3)sc2-c2ccnc(NCCc3ccccc3)c2)c1 | 0 | 0 | 0 | 5 | 2 | 18 | 0 | 0 | 8 | 0 | 0 | 5 | 0 | 0 | 0 | 0 | 0 | 2 | 0 | 0
CN1C(=O)C(Nc2ccc(Cl)c(C(=O)O)c2)=C(c2ccc(Cl)cc2)C1=O [SB-404290] | 5 | 0 | 18 | 0 | 2 | 0 | 0 | 0 | 12 | 28 | 8 | 0 | 1 | 33 | 0 | 53 | 24 | 9 | 19 | 13
COc1ccc2nc(-c3cccc(C)n3)nc(Nc3ccncc3)c2c1 [GSK204919] | 13 | 5 | 4 | 12 | 0 | 25 | 0 | 2 | 7 | 0 | 19 | 19 | 0 | 0 | 26 | 1 | 21 | 0 | 0 | 0
COc1ccc(C2=C(Nc3cccc(C(=O)O)c3)C(=O)NC2=O)cc1 [SB-390765] | 20 | 0 | 14 | 19 | 17 | 2 | 9 | 30 | 7 | 34 | 8 | 9 | 2 | 16 | 30 | 15 | 35 | 21 | 22 | 29
Cc1cccc(-c2nc(Nc3cccc(C(N)=O)c3)c3ccccc3n2)n1 [GW876019] | 1 | 15 | 0 | 27 | 0 | 0 | 0 | 0 | 46 | 1 | 49 | 2 | 27 | 0 | 9 | 8 | 0 | 0 | 0 | 0
Nc1ncnc2[nH]c(-c3ccccc3)nc12 [AH5015] | 11 | 14 | 0 | 15 | 0 | 5 | 0 | 15 | 0 | 15 | 6 | 0 | 0 | 9 | 34 | 22 | 78 | 5 | 18 | 21
Cc1ccc(-c2cc(-c3c[nH]nc3-c3ccccn3)ccn2)cc1 [GW684088] | 25 | 17 | 37 | 2 | 0 | 2 | 19 | 8 | 24 | 6 | 30 | 0 | 25 | 0 | 62 | 5 | 4 | 0 | 4 | 0
O=C(Nc1ccc2c(c1)OCO2)NC1CCN(c2ccnc(Nc3ccc(F)cc3)n2)C1 (stereo not shown) [GSK1379724] | 6 | 3 | 0 | 0 | 0 | 11 | 0 | 11 | 0 | 12 | 0 | 0 | 0 | 0 | 0 | 6 | 13 | 0 | 0 | 0
CCn1c(-c2ccccn2)nc2cnccc21 [SB-736398] | 14 | 30 | 0 | 13 | 0 | 15 | 0 | 65 | 0 | 15 | 32 | 5 | 0 | 1 | 0 | 7 | 0 | 2 | 0 | 3
Cc1cc(N2Cc3ccccc3C2)nc(Nc2ccc(S(=O)(=O)N3CCOCC3)cc2)n1.Cl [GSK1669917] | 0 | 0 | 18 | 5 | 0 | 0 | 0 | 0 | 17 | 0 | 0 | 0 | 7 | 0 | 1 | 2 | 16 | 0 | 9 | 0
